# High-throughput results (PubChem BioAssay)
# Rows were chosen to be rich in hits. Some 7.3% of all compounds tested hit in one or more screens of this group.
# KinaseGlo FLuc – counter-screen: inhibitors of Kinase-Glo firefly luciferase | AID 1379 | actives 0.28% (n = 200,000) | Potency, µM (titrated, usually from 38.3 µM), inactives show at the top dose activity change, negative = inhibition, hits mostly inhibitors | Kinase-Glo luciferase, ATP luminescence, 8 min; also: % is scaled to controls: 0 for no effect and ±100 for the full control effect; nearly all actives have a fitted effect of over 60% in size
#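 Compounds were added to a substrate mix at pH 7.2 (50 mM imidazole, 10 uM ATP, within the enzyme's linear range), followed by Kinase-Glo detection reagent; luminescence was measured after 8 minutes at ambient temperature.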
# ELG1 genotox – inducers of genotoxicity in HEK293T ELG1-luciferase cells. HEK293T ELG1-luciferase reporter, luminescence, 16 h. Potency, µM (series often up to 46 µM), without a hit: at the top dose activity change, positive = activation, usual class: activators. actives 1.3% (n = 330,000). AID 504466; also: % of control where 0% means no effect; nearly all actives have a fitted effect of over 60% in size
#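 Reporter readout depends on ELG1 protein level, which increases with genetic stress. After 16 hr compound exposure at 37 °C, luciferase activity was quantified using ONE-Glo.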
# SMN2 splice up – enhancers of SMN2 splice variant expression | HEK293 SMN2-luciferase splicing reporter, luminescence, 30-36 h | Potency, µM (top dose mostly 46.1 µM), for inactives: at the top dose activity change, positive = activation, usual class: activators | actives 2.8% (n = 210,000) | AID 1458; also: % of control where 0% means no effect; nearly all actives have a fitted effect of over 55% in size
#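 HEK293 cells carry an SMN2 minigene-luciferase reporter in which exon 7 inclusion puts luciferase in frame. Cells were seeded at 2000 cells/well, attached for 10-12 hours, then exposed to compounds for 30-36 hours at 37C before ONE-Glo luminescence.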
# NPC1 promoter act – activates the NPC1 promoter | Huh7 NPC1 promoter luciferase reporter, 24 h | Potency, µM (series often up to 9.22 µM), inactives show at the top dose activation, hits mostly activators | actives 2.4% (n = 320,000) | AID 485313; also: % of control where 0% means no effect; nearly all actives have a fitted effect of over 60% in size
#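 Cells: Huh7 expressing luciferase under the NPC1 promoter, 1500/well. Seeded 2 h, compound added, incubated 24 h at 37 °C. Luciferase reagent, 10 min ambient, then luminescence.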
# Rab9 promoter act – activators of Rab9 promoter; Huh7 Rab9 promoter-luciferase reporter, luminescence, 24 h; Potency, µM (titrated, usually from 9.22 µM), for inactives: at the highest dose activation, negative = inhibition, actives largely listed as activators; actives 2.8% (n = 320,000); also: % of control where 0% means no effect; nearly all actives have a fitted effect of over 60% in size
#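 Luminescence read-out: Huh7 cells stably expressing Rab9-luciferase, treated 24 h with compound at 37 °C, then lysed with luciferase reagent for 10 min at ambient before reading.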
# FLuc modulator – counter-screen for miR-21 project: firefly luciferase inhibitors or activators | actives 6.9% (n = 360,000) | AID 588342 | Potency, µM (top dose mostly 57.5 µM), inactives show at the top dose activity change, negative = inhibition, hits mostly inhibitors | purified FLuc, Km substrates, luminescence inhibition | P08659;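 also: plate controls were vehicle for no effect and reference inhibitor for full effect; nearly all actives have a fitted effect of over 55% in size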
# Target sequence (P08659 whole entry, looked up): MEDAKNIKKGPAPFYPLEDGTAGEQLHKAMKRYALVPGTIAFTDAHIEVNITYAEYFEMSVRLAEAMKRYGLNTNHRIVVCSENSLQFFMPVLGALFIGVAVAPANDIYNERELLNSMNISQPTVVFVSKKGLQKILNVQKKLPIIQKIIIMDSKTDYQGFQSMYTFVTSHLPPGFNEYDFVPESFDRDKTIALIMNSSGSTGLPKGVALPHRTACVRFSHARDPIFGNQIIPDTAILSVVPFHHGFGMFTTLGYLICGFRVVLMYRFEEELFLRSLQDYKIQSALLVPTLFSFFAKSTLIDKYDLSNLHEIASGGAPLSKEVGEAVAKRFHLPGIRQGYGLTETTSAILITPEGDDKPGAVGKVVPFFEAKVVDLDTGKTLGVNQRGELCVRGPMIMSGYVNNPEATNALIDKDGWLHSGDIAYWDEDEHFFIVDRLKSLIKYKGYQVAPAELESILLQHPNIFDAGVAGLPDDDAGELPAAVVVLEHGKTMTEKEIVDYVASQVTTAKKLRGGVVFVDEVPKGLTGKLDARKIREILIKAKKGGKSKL
#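 Biochemical qHTS of compounds, final roughly 60 µM downward over six points, against 10 nM purified firefly luciferase using Km concentrations of substrates (10 uM D-luciferin, 10 uM ATP) in Tris acetate pH 7.5 buffer; luminescence output.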
# Starred values were filed as active, the others as inactive; ? = inconclusive; . = not tested or not shown; [ ] = another dose, or the depositor's remark. Calls follow the shape of the dose curve; as a rule, active = well fitted curve in the direction sought with a large enough effect; inconclusive = small, poorly fitted or top-dose-only effect, or another doubt; inactive = no such curve, though single readings can be large; an effect the other way counts as inactive or inconclusive. Potency is read from the fitted curve at half-maximal effect.
SMILES,KinaseGlo FLuc,ELG1 genotox,SMN2 splice up,NPC1 promoter act,Rab9 promoter act,FLuc modulator
Oc1ccc(C=Nc2cccc3ncccc23)c(O)c1,2%,-7%,24%,-2%,-8%,2%
COc1ccc(NC(=O)Nc2ccc3nccnc3c2)cc1,-1%,13%,?,3.2µM*,0.4µM*,4.3µM*
CCCOc1ccc(-c2cn3ccccc3n2)cc1[N+](=O)[O-],?,?,1.6µM*,3.2µM*,2.2µM*,1.7µM*
O=C(CCN1C(=O)S/C(=C\c2ccc(F)cc2)C1=O)Nc1ccc(O)cc1C(=O)O,.,0%,.,-2%,0%,?
CN=C1S/C(=C\c2ccc(O)c(Br)c2)C(=O)N1C,.,17%,.,-12%,-5%[1.84 µM],15µM*
O=C(Nc1nnc(SCc2ccccc2F)s1)C1=COCCO1,.,10µM*,.,2.5µM*,3.5µM*,17µM*
CC(C)OC(=O)CC(=O)CSc1nc2c(cc1C#N)CCCCC2,1%,15µM*,?,14%,?,7.6µM*
Cc1ccnc(NC(=O)c2cnc(Cl)c(Cl)c2)c1,.,?,.,-5%,10%,17µM*
O=C1CC(/C=C/c2ccccc2)=Nc2ccccc2N1,-17%,?,-5%,2µM*,0.89µM*,2.7µM*
O=C(Cn1c(=O)nc(-c2ccccc2)c2cc(Cl)ccc21)Nc1ccc(F)c(Cl)c1,.,.,0%,.,.,-7%
C=CCc1ccc(OCC(O)CO)c(OC)c1 (centres undefined),20%,8%,-23%,13%,5%,-11%
Cc1cnc(NC(=O)C2COc3ccccc3O2)s1 (centres undefined),-20%,?,10µM*,0.1µM*,0.32µM*,0.67µM*
CCc1ccc(NC2=NCC(c3ccccc3)S2)cc1 (centres undefined),1%,?,14µM*,?,?,7.6µM*
O=C(Nc1ccc(F)cc1F)C(Cc1ccccc1)N1Cc2ccccc2C1=O (centres undefined),.,.,.,.,.,-7%
Cc1sc(NC(=O)C2C3CCC(O3)C2C(=O)O)nc1-c1ccc(CC(C)C)cc1 (centres undefined),0%,?,20%,7%,20%,15µM*
Cc1ccc(OCC(=O)Nc2ccc3c(c2)OCCO3)cc1C,-2%,?,-17%,6%,14%,17µM*
COc1cccc2cc(C(=O)OC(C)C(=O)c3ccc(C)cc3)c(=O)oc12 (centres undefined),.,4%,.,0%,18%,4%
Cc1ccc2[nH]c3c(NCc4ccco4)ncnc3c2c1,-4%,8%,-63%,1%,4%,13µM*
O=[N+]([O-])c1ccc2ncnc(Nc3ccc4c(c3)OCCO4)c2c1,-1%,-9%,-1%,14%,0%,0%
Cc1ccccc1/C=C\c1nc2ccccc2c(=O)[nH]1,-7%,18µM*,10µM*,?,0.56µM*,1.9µM*
CCOC(=O)c1ccccc1NC(=O)N(Cc1ccco1)C1CCN(C(C)=O)CC1,.,.,.,.,.,2%
C/C(=N\NC(=O)c1cc(Cl)ccc1O)c1ccc(Br)s1,-1%,10%,4µM*,4µM*,3.5µM*,6.7µM*
CC(C)Oc1ccc(CNC(=O)Cn2nc(N3CCN(c4ccccc4)CC3)ccc2=O)cc1,.,.,.,.,.,-12%
COc1ccccc1/C=N/NC(=O)c1cccc(OC(F)(F)C(F)F)c1,2%,1%,19%,-1%,-2%,12µM*
O=C(O)CCC/C=C\C[C@@H]1C(/C=C/[C@@H](O)COc2cccc(C(F)(F)F)c2)[C@@H](O)C[C@@H]1O (some centres undefined),.,.,3%,.,.,.
CC(C)(C)N1C(=O)c2ccc(C(=O)Nc3ccc(O)cc3)cc2C1=O,.,13%,.,?,?,13µM*
Oc1oc(-c2ccccc2)nc1/C=N/c1ccccn1,-2%,-6%,.,-6%,-9%,-1%
Cc1cc(NC(=O)CCNS(=O)(=O)c2ccc3c(c2)CCCC(=O)N3)ccc1Br,.,.,.,.,.,-3%
